# Measurements reported in the supplement of paper PMC6555819.
# Assays:
# Test in all cases: PBM binding z-score (relative to random genomic background probes); higher = stronger binding; sequences stand for … in GC…GCGATTGACAGCGTAGAATGAAGG
# [1] = system: FXR:RXRa (NR concentration 270 nM, RXRa partner concentration 90 nM)
# In short: (§1)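 Ligand-free nuclear receptor dimers were applied to custom Agilent 4×180K protein-binding microarrays whose double-stranded probes carried direct-repeat seeds, single-nucleotide variants, half-site ablations and random human genomic background sequences in 34-nt variable regions. Incubation lasted 1 h. Binding z-scores were computed against the random background probes from regression-normalized fluorescence.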
# [2] = system: LXRa:RXRa (NR concentration 270 nM, RXRa partner concentration 90 nM)
# In short: as §1
# [3] = system: LXRa homodimer (NR concentration 270 nM)
# In short: as §1
# [4] = system: LXRb:RXRa (NR concentration 270 nM, RXRa partner concentration 90 nM)
# In short: as §1
# [5] = system: LXRb homodimer (NR concentration 270 nM)
# In short: as §1
# [6] = system: PPARa:RXRa (NR concentration 270 nM, RXRa partner concentration 90 nM)
# In short: as §1
# [7] = system: PPARg:RXRa (NR concentration 180 nM, RXRa partner concentration 90 nM)
# In short: as §1
# [8] = system: PPARg:RXRa 270nM:90nM, anti-RXR (NR concentration 270 nM, RXRa partner concentration 90 nM)
# In short: as §1
# [9] = system: PPARg:RXRa 30nM:10nM, anti-RXR (NR concentration 30 nM, RXRa partner concentration 10 nM)
# In short: as §1
# [10] = system: PPARg:RXRa 90nM:30nM, anti-RXR (NR concentration 90 nM, RXRa partner concentration 30 nM)
# In short: as §1
# [11] = system: PPARg:RXRa DBDmut IVT, anti-RXR (DBD mutation: RXRa K156A/R161A, NR concentration 270 nM, RXRa partner concentration 90 nM)
# In short: as §1
# [12] = system: PPARg:RXRa IVT, anti-PPARg (NR concentration 270 nM, RXRa partner concentration 90 nM)
# In short: as §1
# [13] = system: PPARg DBDmut:RXRa IVT, anti-PPARg (DBD mutation: PPARg1 K132A/R137A, NR concentration 270 nM, RXRa partner concentration 90 nM)
# In short: as §1
# [14] = system: PPARg DBDmut IVT, anti-PPARg (DBD mutation: PPARg1 K132A/R137A, NR concentration 270 nM)
# In short: as §1
# [15] = system: PPARg homodimer (NR concentration 180 nM)
# In short: as §1
# [16] = system: PXR:RXRa (NR concentration 270 nM, RXRa partner concentration 90 nM)
# In short: as §1
# [17] = system: PXR homodimer (NR concentration 270 nM)
# In short: as §1
# [18] = system: RARa:RXR (NR concentration 270 nM, RXRa partner concentration 90 nM)
# In short: as §1
# [19] = system: RARa homodimer (NR concentration 270 nM)
# In short: as §1
# [20] = system: RARb:RXRa (NR concentration 270 nM, RXRa partner concentration 90 nM)
# In short: as §1
Sequence,PBM binding z-score [1],PBM binding z-score [2],PBM binding z-score [3],PBM binding z-score [4],PBM binding z-score [5],PBM binding z-score [6],PBM binding z-score [7],PBM binding z-score [8],PBM binding z-score [9],PBM binding z-score [10],PBM binding z-score [11],PBM binding z-score [12],PBM binding z-score [13],PBM binding z-score [14],PBM binding z-score [15],PBM binding z-score [16],PBM binding z-score [17],PBM binding z-score [18],PBM binding z-score [19],PBM binding z-score [20]
TCAAATAGGTAATACAGGTGAAAGTCGGCATCTA,0.834,1.29,0.418,0.892,0.0118,2.04,1.14,2.72,4.16,3.5,3.6,2.94,1.25,1.14,0.815,0.771,0.46,0.82,1.66,0.777
TCGAGTAGGTTAATCGGGGCATTCAGCCAACATA,0.0036,0.53,-0.187,0.859,-0.245,1.72,0.726,1.54,1.04,1.31,3.25,3.08,0.341,-0.256,0.811,0.519,-0.134,0.933,-0.986,0.81
CCTACTAGGCCAAGGTCATTGATCAGTCAAAGCA,3.42,3.71,2.03,3.21,0.097,4.66,4.96,4.59,2.19,4.42,5.34,4.8,0.0145,0.199,1.67,3.52,1.98,3.68,0.849,3.62
CGTCAAAGTTCAGCTAAGGTAACGTAAAGCACGC,4.58,4.17,1.68,2.31,0.319,3.68,3.16,3.94,1.03,2.96,0.23,1.25,0.517,-0.309,1.44,4,1.56,3.29,1.13,4.65
CCTAGCAGGCCAATCAGGGTCACTCAAGGCTTGA,2.6,3.39,-0.0064,3.03,-0.752,3.63,0.949,1.33,-0.454,0.361,1.3,1.7,-0.834,-1.49,0.893,4.07,-0.258,3.42,-0.49,2.36
TATACAGGGTCAAACGCCAGAGTACGAATGTCGA,7.58,6.35,3.43,5.2,3.15,6.3,7.33,6.79,3.84,5.94,2.52,4.64,3.59,3.04,3.53,4.49,0.94,5.61,0.721,4.45
CGAACTAGGTCATTGACAGGACAGTTAATAGTAA,4.35,3.12,0.774,2.36,0.0885,4.66,7.39,6.51,3.39,5.59,8.43,8.43,3.82,2.93,2,1.68,0.386,2.32,0.822,3.6
